Laboratory results taken from PubChem BioAssay.
Unmarked numbers belong to inactive results. The source made the active and inactive calls. Unless noted, no stated cut-off is given here; in the data, active means inhibition above about 44%; inactive means the rest.

Experiments:
[1] = target: Nuclear receptor coactivator 3 (Homo sapiens) (UniProt Q9Y6Q9); experiment: SRC3 coactivator transcriptional activity inhibitors, confirmation, cell-based, luminescence, quadruplicate (AID 588792;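 active means mean inhibition over 43.08%, the solvent-only control mean plus 3 SD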;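 further: 0% = DMSO treated cells and 100% = gossypol at 36 µM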); conditions: HEK293 GAL4-SRC3 luciferase reporter, at 3.6 µM, hits give high values
[2] = test system: transactivating tegument protein VP16 (Human herpesvirus 1), Gal4-VP16 luciferase reporter; experiment: VP16 transactivation inhibitors, counter-screen for SRC3 inhibitor project, cell-based, luminescence, high throughput (AID 588794; in the data active means inhibition above about 30%); conditions: mammalian cells, VP16-driven luciferase reporter luminescence; at 3.6 µM; hits give high values
[3] = target: Nuclear receptor coactivator 1 (Homo sapiens) (UniProt Q15788); experiment: SRC1 coactivator transcriptional activity inhibitors, confirmation, cell-based, luminescence, quadruplicate (AID 588820;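 active means mean inhibition above 46.68%, the untreated control wells mean plus 3 SD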;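 further: 0% = DMSO wells and 100% = gossypol 36 µM treated wells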); conditions: HEK293 GAL4-SRC1 luciferase reporter, at 3.6 µM, hits give high values
[4] = VP16 transactivation inhibitors, counter-screen for SRC1 inhibitor project, cell-based, luminescence, high throughput (AID 588824; in the data active means inhibition above about 25%); conditions: cell-based VP16 transactivation luciferase luminescence; at 3.6 µM; hits give high values
[5] = StAR promoter reporter inhibitors, counter-screen for LRH-1 inverse agonist project, cell-based, luminescence, high throughput (AID 651611; in the data active means inhibition above about 28%); conditions: StAR promoter luciferase reporter counterscreen, at 3.6 µM, hits give high values
[6] = target: Nuclear receptor subfamily 5 group A member 2 (Homo sapiens) (UniProt O00482); experiment: LRH-1 (NR5A2) inverse agonists, retest, confirmation, cell-based, luminescence (AID 651613; in the data active means inhibition above about 42%;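 further: HEK293T cells co-transfected with LRH-1 and StAR promoter luciferase reporter; 0% = vehicle wells and 100% = parental cells lacking receptor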); conditions: cell-based LRH-1 luciferase reporter, inverse agonism; at 3.6 µM; hits give high values
[7] = target: Steroidogenic factor 1 (Homo sapiens) (UniProt Q13285); experiment: SF1 (NR5A1) inverse agonists, counter-screen for LRH-1 inverse agonist project, cell-based, luminescence, high throughput (AID 651614); conditions: cell-based SF1 luciferase reporter, at 3.6 µM, hits give high values;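 further: cells cotransfected with StAR promoter reporter and SF1 expression vector; 0% = vehicle on cells with receptor and 100% = vehicle on cells lacking receptor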
[8] = VP16 transactivation reporter inhibitors, counter-screen for LRH-1 inverse agonist project, cell-based, luminescence, high throughput (AID 651615; in the data active means inhibition above about 33%); conditions: Gal4-VP16 luciferase reporter cells, at 3.6 µM, hits give high values

Nuclear receptor coactivator 3 (Homo sapiens), sequence (Q9Y6Q9 whole entry, looked up, the tested form may be a part): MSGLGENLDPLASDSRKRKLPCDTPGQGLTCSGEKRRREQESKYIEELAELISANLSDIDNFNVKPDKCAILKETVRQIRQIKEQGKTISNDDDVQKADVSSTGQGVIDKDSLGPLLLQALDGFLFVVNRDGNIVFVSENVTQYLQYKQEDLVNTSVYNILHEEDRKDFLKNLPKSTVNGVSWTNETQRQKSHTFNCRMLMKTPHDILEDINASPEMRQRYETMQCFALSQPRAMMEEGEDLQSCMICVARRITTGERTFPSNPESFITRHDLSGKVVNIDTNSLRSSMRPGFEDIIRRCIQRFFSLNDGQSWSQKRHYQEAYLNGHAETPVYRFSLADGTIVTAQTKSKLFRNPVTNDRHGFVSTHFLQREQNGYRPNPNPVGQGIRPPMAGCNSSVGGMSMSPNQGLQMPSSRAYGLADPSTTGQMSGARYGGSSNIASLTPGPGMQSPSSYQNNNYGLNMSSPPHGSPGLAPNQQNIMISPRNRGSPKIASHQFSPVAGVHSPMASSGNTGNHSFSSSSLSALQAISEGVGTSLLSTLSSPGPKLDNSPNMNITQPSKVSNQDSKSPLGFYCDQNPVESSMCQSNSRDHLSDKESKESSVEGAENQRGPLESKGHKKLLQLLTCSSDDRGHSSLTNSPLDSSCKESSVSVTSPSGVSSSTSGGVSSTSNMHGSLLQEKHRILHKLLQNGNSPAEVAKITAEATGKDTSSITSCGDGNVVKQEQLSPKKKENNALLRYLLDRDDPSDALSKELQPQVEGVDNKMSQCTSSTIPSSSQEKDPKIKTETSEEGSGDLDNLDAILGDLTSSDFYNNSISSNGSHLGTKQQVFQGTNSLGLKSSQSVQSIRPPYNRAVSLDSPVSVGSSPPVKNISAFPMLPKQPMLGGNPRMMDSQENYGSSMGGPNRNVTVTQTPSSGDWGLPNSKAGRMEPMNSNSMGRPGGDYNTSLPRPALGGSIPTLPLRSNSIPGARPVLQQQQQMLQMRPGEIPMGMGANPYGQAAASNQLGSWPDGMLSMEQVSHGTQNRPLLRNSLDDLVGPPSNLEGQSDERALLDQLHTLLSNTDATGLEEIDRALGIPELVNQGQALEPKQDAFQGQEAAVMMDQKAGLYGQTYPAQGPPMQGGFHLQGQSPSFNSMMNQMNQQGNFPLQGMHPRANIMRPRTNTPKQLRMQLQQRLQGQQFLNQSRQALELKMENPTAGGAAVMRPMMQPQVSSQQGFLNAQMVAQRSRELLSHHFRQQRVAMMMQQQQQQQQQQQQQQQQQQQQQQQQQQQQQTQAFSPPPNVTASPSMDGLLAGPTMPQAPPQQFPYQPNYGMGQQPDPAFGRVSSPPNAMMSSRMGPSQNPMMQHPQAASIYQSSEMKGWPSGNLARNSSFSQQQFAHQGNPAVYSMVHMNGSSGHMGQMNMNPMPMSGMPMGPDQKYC
Nuclear receptor subfamily 5 group A member 2 (Homo sapiens), sequence (O00482 whole entry, looked up): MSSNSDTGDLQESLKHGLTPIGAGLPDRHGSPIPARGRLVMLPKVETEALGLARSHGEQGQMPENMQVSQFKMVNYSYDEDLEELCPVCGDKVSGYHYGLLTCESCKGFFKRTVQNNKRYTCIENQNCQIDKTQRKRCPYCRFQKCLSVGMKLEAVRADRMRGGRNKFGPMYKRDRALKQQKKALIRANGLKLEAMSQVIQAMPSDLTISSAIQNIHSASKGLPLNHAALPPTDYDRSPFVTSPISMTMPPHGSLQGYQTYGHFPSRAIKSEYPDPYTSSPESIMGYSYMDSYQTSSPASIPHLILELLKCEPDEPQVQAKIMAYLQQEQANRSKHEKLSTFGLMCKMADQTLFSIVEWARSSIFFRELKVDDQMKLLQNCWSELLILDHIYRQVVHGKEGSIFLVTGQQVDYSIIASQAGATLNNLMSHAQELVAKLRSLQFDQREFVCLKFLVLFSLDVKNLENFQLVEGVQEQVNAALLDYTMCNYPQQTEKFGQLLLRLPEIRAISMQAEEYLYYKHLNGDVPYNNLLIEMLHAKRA
Steroidogenic factor 1 (Homo sapiens), sequence (Q13285 whole entry, looked up, the tested form may be a part): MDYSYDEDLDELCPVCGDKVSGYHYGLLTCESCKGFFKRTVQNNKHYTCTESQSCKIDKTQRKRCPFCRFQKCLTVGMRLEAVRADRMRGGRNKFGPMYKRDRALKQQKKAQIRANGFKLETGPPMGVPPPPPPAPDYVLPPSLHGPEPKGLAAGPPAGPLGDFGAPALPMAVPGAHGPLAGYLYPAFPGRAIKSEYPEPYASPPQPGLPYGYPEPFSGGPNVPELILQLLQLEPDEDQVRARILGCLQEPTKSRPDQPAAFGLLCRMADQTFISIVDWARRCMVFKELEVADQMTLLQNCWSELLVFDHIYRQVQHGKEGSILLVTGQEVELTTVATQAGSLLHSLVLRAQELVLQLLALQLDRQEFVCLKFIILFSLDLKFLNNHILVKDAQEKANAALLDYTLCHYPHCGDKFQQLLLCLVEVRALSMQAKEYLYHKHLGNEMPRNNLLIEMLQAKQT
Nuclear receptor coactivator 1 (Homo sapiens), sequence (Q15788 whole entry, looked up, the tested form may be a part): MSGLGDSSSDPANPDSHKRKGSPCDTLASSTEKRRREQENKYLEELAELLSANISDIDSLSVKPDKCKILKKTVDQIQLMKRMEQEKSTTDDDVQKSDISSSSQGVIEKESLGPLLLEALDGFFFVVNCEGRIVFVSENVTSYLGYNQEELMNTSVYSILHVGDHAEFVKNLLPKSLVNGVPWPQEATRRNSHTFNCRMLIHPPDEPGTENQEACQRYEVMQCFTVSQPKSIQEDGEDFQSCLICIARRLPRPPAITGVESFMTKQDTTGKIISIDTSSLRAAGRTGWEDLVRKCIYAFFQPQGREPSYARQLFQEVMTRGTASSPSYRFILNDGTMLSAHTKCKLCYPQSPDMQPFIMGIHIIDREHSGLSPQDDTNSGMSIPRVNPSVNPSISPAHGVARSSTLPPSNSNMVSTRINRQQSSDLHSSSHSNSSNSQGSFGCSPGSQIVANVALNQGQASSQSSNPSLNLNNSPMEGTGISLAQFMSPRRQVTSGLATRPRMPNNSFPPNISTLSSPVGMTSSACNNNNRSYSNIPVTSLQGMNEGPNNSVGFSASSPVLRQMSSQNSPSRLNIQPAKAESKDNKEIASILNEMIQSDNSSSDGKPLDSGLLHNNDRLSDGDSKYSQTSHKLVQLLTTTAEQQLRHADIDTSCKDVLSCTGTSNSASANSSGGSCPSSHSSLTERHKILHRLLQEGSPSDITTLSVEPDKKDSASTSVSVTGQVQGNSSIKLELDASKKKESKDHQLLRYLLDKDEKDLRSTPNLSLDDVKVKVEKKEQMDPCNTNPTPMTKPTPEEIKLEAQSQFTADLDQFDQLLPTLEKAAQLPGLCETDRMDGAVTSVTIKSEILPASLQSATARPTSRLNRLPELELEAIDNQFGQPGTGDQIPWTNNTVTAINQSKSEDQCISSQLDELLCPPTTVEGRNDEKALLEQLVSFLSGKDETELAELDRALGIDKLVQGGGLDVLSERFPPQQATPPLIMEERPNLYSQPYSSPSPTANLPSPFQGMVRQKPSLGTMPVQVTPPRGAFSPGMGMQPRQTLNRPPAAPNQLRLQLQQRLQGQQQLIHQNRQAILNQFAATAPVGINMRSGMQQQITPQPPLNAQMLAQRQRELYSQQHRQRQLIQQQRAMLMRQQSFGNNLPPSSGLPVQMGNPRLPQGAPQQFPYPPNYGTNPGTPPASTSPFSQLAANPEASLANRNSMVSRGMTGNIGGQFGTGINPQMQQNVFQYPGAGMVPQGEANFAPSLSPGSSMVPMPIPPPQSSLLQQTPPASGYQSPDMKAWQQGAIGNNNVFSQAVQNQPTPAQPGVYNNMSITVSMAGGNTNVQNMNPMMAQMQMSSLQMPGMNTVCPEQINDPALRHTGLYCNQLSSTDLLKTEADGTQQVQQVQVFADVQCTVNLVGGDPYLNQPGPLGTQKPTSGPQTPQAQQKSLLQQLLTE

| SMILES | inhibition [1] | inhibition [2] | inhibition [3] | inhibition [4] | inhibition [5] | inhibition [6] | inhibition [7] | inhibition [8] |
| --- | --- | --- | --- | --- | --- | --- | --- | --- |
| O=C1[C@@H]2Cc3c([nH]c4ccccc34)C(c3ccc([N+](=O)[O-])cc3)N2C(=O)CN1C1CC1 (stereo partly drawn) | 63.7% (active) | 64% (active) | 62.3% (active) | 62.6% (active) | 60.7% (active) | 67.9% (active) | 71.4% (active) | 75.7% (active) |
| Cc1ccc(N(CCC#N)C(=O)CCl)cc1C | 54.3% (active) | 14.7% | 7.31% | 28.4% (active) | 14.8% | 58.5% (active) | 49.2% (active) | 15.7% |
| Cc1cc(-c2nnc(SCC(=O)Nc3ccccc3C(F)(F)F)o2)c(C)n1-c1ccccc1 | 33.3% | 11.2% | -7.25% | -22.9% | 28.2% (active) | -50.2% | 14.8% | -38.7% |
| CCC(C)(C)c1ccc(OCCCC[n+]2cccc(C)c2C)c(C(C)(C)CC)c1 | 56.1% (active) | 72.2% (active) | 43.5% | 71% (active) | 58% (active) | 88.1% (active) | 85.2% (active) | 80.9% (active) |
| N=c1c2c(n(Cc3ccc(Cl)cc3)c3c1CCC3)CCC2 | 55.8% (active) | 68.7% (active) | 47.1% (active) | 61.9% (active) | 58.6% (active) | 105% (active) | 85.1% (active) | 78.3% (active) |
| CN(C)c1ccc(C=c2c3ccccc3n3c2cc(-c2ccccc2)[n+]3C)cc1 | 65.7% (active) | 84.2% (active) | 56.7% (active) | 88.2% (active) | 74% (active) | 109% (active) | 94.8% (active) | 93.5% (active) |
| O=C(c1ccccc1)c1nn(-c2ccc(Cl)cc2)c(=O)cc1C(F)(F)F | 65.3% (active) | 62.6% (active) | 21.8% | 51.2% (active) | 73.3% (active) | 72.6% (active) | 70% (active) | 74.8% (active) |
| COc1ccccc1C(=O)Nc1nc(-c2ccc(S(=O)(=O)N3CCOCC3)cc2)cs1 | 68% (active) | 82.1% (active) | 41.6% | 74.5% (active) | 78.5% (active) | 98.4% (active) | 83.7% (active) | 92.2% (active) |
| Nc1cc2c3c(cccc3c1)C(=O)N(CCN1CCCC1)C2=O | 16.8% | 40.7% (active) | 38.9% | 46.9% (active) | 60.5% (active) | 66.6% (active) | 61.6% (active) | 69.9% (active) |
| COc1ccc(-c2noc(CCCC(=O)O)n2)cc1 | 44.7% (active) | 36.1% (active) | 30.7% | 26% (active) | 39% (active) | 47.8% (active) | 40.1% | 30.7% |
| CC(=NNC(=S)Nc1ccc(C)cc1)c1ccccn1 | 59% (active) | 69.9% (active) | 46.8% (active) | 66% (active) | 66.1% (active) | 68.7% (active) | 85.4% (active) | 52.6% (active) |
| Cc1nc2ccc(NC(=O)c3cccs3)cc2c(=O)n1Cc1ccc(Cl)cc1 | 4.95% | 15.8% | -3.3% | 23.8% | 27.4% | 52.7% (active) | 55% (active) | 40.8% (active) |
| S=C(NN=C(c1ccccc1)c1ccccn1)N(Cc1ccccn1)Cc1ccccn1 | 84% (active) | 87.2% (active) | 85% (active) | 89.7% (active) | 91% (active) | 105% (active) | 96.4% (active) | 77.2% (active) |
| CC1CC(C)C[N+](=C2C=C(N3CCCC3)CC(C)(C)C2)C1 (stereo not drawn) | 26.9% | 66.7% (active) | 28.9% | 71.5% (active) | 38.9% (active) | 110% (active) | 79.1% (active) | 91.2% (active) |
| O=[N+]([O-])c1ccc(Sc2cccc[n+]2[O-])c2nonc12 | 98.7% (active) | 95.4% (active) | 91.7% (active) | 93.3% (active) | 98.1% (active) | 111% (active) | 99.2% (active) | 98.9% (active) |
| O=C(N/N=C/c1sc(N2CCOCC2)nc1-c1ccccc1)c1cccc(S(=O)(=O)N2CCOCC2)c1 | 38.1% | 46.1% (active) | 43.6% | 61.9% (active) | 69.9% (active) | 100% (active) | 85.7% (active) | 87.4% (active) |
